The source made the active and inactive calls. Unless noted, no rule for the calls is given here.

Results on 18 molecules are retold here after PubChem BioAssay.

Assay [1] relates to Wnt5a (protein binding on small-molecule microarray). Briefly: small molecules binding Wnt5a protein – biophysical, small-molecule microarray, 635/667 nm fluorescence, primary screen (AID 1142).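 Also: fluorescence read at 667 nm with signal to noise per printed feature.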 The settings on record: 635 nm fluorescence, higher = more signal.
Assay [2] can be described thus: ATP-based viability of Huh7 replicon cells – cell-based, CellTiter-Glo luminescence, basal, 48 h, cytotoxicity control for HCV replication inhibitor project, primary screen (AID 1143).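 Also: Huh7 hepatoma cells carrying a hepatitis C replication reporter with no stimulus; test concentration not given here.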 The settings on record: higher = more signal, called active from +8 up or from −8 down. (In general: Replicon systems follow genome replication, usually without infectious particles.)

Assay [3] in a line: Pseudomonas biofilm growth suppression – PAO1 strain, BacTiter-Glo luminescence, LB-PBS, primary screen (AID 1144). To be noted: P. aeruginosa PAO1 biofilm, 12 h, higher = more signal.
Assay [4] is described as follows: basal CRE-LacZ reporter activity in PC12 – cell-based, unstimulated, primary screen (AID 1145). To be noted: no forskolin, luminescence, 4.5 h, higher = more signal, called active from +8 up or from −8 down.
Assay [5] can be described thus: forskolin-driven CRE-LacZ activity in PC12 – cell-based, CRE-LacZ reporter, forskolin-stimulated, primary screen (AID 1146).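 Also: PC12 cells with 6xCRE LacZ reporter stimulated by forskolin 10 µM; beta-galactosidase reporter signal reflecting CREB driven transcription.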 To be noted: luminescence, 4.5 h, higher = more signal, called active from +8 up or from −8 down.
The target of assay [6] is Streptavidin (Streptomyces avidinii) (UniProt P22629). Briefly: compounds binding control protein streptavidin – biophysical, small-molecule microarray, 635/667 nm fluorescence, artefact control for SMM compound annotation, primary screen (AID 1147).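 Also: signal reflects streptavidin binding to arrayed compounds as a control protein.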 To be noted: higher = more signal.
Sequence of Streptavidin (Streptomyces avidinii) (P22629 whole entry, looked up): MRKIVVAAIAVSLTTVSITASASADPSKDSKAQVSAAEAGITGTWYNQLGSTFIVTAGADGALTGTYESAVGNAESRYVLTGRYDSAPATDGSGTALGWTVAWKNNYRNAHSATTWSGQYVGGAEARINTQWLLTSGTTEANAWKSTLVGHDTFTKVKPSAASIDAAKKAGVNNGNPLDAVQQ
The nature of assay [7]: probe aInhba binding on compound microarray – biochemical, small-molecule microarray, 635/667 nm fluorescence, primary screen (AID 1148).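 Also: score merges 667nm spot fluorescence with signal-to-noise for antibody binding to printed compounds.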 To be noted: higher = more signal.
In assay [8] the target is Torsin-1A (Homo sapiens) (UniProt O14656). Kind of assay: TOR1A wild-type binding on microarray – cell lysate, small-molecule microarray, lysate, 635/667 nm, primary screen (AID 1149). To be noted: COS7 hTOR1A-WT lysate, 635 nm fluorescence, higher = more signal.
Sequence of Torsin-1A (Homo sapiens) (O14656 whole entry, looked up): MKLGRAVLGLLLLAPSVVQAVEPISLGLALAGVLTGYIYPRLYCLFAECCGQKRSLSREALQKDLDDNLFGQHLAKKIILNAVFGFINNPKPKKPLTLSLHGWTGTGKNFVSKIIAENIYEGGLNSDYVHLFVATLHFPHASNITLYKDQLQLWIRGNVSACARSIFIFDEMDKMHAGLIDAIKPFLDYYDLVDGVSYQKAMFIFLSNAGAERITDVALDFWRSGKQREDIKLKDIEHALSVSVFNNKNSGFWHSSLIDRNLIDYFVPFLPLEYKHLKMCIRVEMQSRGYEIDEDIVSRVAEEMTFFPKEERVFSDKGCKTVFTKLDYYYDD
For assay [9] the target is unchanged. Briefly: torsin A mutant lysate binding on microarrays – cell lysate, small-molecule microarray, COS7 lysate, 635/667 nm fluorescence, primary screen (AID 1150).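 Also: score pools 667 nm emission and signal to noise measuring lysate protein binding.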 The settings on record: COS7 hTOR1A mutant lysate, 635 nm fluorescence, higher = more signal.
The subject of assay [10] is Sonic hedgehog protein (Shh). Kind of assay: Sonic hedgehog microarray binding compounds – biochemical, small-molecule microarray, 635/667 nm fluorescence, primary screen (AID 1151).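 Also: Shh protein binding to compounds spotted on small-molecule microarray slides; score combines spot fluorescence intensity with signal-to-noise across triplicate slides.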 The settings on record: 635 nm fluorescence, higher = more signal.

Regarding `CC(C)C(=C=CC[C@@H](O)c1cccc(OCCO)c1)C[C@@H](O)COCc1ccccc1`, the composite z-score is 0.139 in [1]; -0.506 in [6]; -0.165 in [7]; -0.134 in assay [8]; -0.377 in [9]; 1.06 in [10]. In addition, the z-score is -2.36 (inactive) in assay [2], 0.232 (inactive) in [3], 7.66 (inactive) in assay [4] and -1 (inactive) in assay [5].

As for `C=CCC(OC(C)=O)[C@@H]1[C@@H](N(Cc2cc3ccccc3o2)C(=O)c2ccc(-c3ccccc3)cc2)c2cc(OCCCO)ccc2N1C(=O)Cc1ccc(OC)cc1` (stereo not given in full), the composite z-score in assay [1] is -0.138; in [6] it was -0.0182; in assay [7], -0.0736; in [8], -0.592; in [9], -0.324; in [10], 0.366. The z-score in assay [2] is 0.0567 (inactive); in [3], 0.263 (inactive); in [4] it was 1.09 (inactive); in assay [5] it was 0.289 (inactive).

As to `O=C1OCCC=C[C@H]2OC34C=CCN(c5ccc(Cl)cc5)C(=O)[C@H]3N(CCCCCCO)C(=O)[C@@H]4C12` (stereo not given in full), the composite z-score in assay [1] is -0.365; in assay [6] it was -0.985; in assay [7], 0.0333; in assay [8] it was 0.132; in assay [9] it was -0.175; in [10], -0.341. The z-score was -0.352 (inactive) in assay [2], 0.358 (inactive) in assay [3], 0.0645 (inactive) in [4] and -1.34 (inactive) in assay [5].

Regarding `[N-]=[N+]=NCc1ccccc1C[C@]1(C(=O)N2CCOCC2)COC(c2ccc(OCCCO)cc2)=N1`, the composite z-score in assay [1] was 0.0879; in assay [6] it was 1.6; in assay [7] it was 0.0888; in [8] it was 1.71; in assay [9] it was 1.56; in [10], 0.179. The z-score in assay [2] is -3.07 (inactive); in [3] it was -0.983 (inactive); in assay [4] it was 1.69 (inactive); in assay [5], -0.931 (inactive).

`C=C[C@H](C)[C@H](OC(=O)Nc1ccc(OC)cc1)c1ccc(OCCO)cc1`: the composite z-score in assay [1] is -0.423; in assay [6] it was -0.911; in assay [7], -0.314; in assay [8], 0.763; in assay [9], 0.0508; in assay [10] it was 0.261. The z-score in [2] is -2.77 (inactive); in [3], 0.133 (inactive); in [4], 4.89 (inactive); in assay [5] it was 0.0618 (inactive).

Consider `CCOC(=O)C1=C[C@@H](C(C)(C)C)N(S(=O)(=O)c2ccc(C)cc2)[C@H]1c1ccccc1`, for which the composite z-score in assay [1] turned out to be 0.251; in assay [6], 1.29; in assay [7], 0.27; in [8], 0.0214; in assay [9], 0.611; in [10] it was 0.871. The z-score is -4.44 (inactive) in assay [2], 1.43 (inactive) in assay [3], 0.696 (inactive) in [4] and -0.276 (inactive) in [5].

With `O=C1O[C@H](c2ccccc2)[C@H](c2ccccc2)N2[C@H]1[C@@H](C(=O)N1CCCCCCC1)[C@]1(C(=O)Nc3ccc(C#CC4(O)CCCCCC4)cc31)[C@H]2c1ccccc1OCCO`, the composite z-score in assay [1] was found to be 2.32; in [6], 4.02; in assay [7] it was 1.97; in assay [8] it was 3.75; in [9] it was 3.55; in assay [10] it was 2.09. In addition, the z-score in assay [2] was -3.52 (inactive); in [3], -0.41 (inactive); in assay [4] it was 0.335 (inactive); in assay [5], -0.0926 (inactive).

As for `CN1C(=O)[C@@H]2[C@@H](CC(COc3ccccc3)=C([C@H](O)CCc3ccccc3)[C@@H]2CO)C1=O`, the composite z-score in assay [1] is -0.0336; in [6], -0.448; in assay [7], -0.128; in assay [8], 0.762; in assay [9], 0.0706; in assay [10], 0.497. The z-score in [2] is -1.03 (inactive); in assay [3], 0.272 (inactive); in assay [4], 1.67 (inactive); in assay [5], -1.18 (inactive).

For `C=C(COC)C(=O)CC[C@H](OC(C)=O)c1ccc(OCCO)cc1`, the composite z-score is 0.632 in [1]; -0.0693 in [6]; -0.0675 in [7]; 1.2 in assay [8]; 0.647 in assay [9]; 1.85 in assay [10]. The z-score was -3.53 (inactive) in [2], -0.856 (inactive) in assay [3], 2.77 (inactive) in assay [4] and 1.69 (inactive) in assay [5].

Consider `COCCOC(=O)N1C(=O)[C@@]2(c3ccccc31)[C@H](c1ccccc1OCCO)N1[C@H](c3ccccc3)[C@H](c3ccccc3)OC(=O)[C@H]1[C@@H]2C(N)=O`, for which the composite z-score was 0.408 in [1]; 1.25 in [6]; 0.296 in assay [7]; -0.401 in [8]; 1.07 in assay [9]; 1.48 in assay [10]. For the same molecule, the z-score in [2] was -4.2 (inactive); in [3], -0.0116 (inactive); in [4], 0.272 (inactive); in [5] it was 1.86 (inactive).

For the molecule `COC(=O)C(CC#Cc1ccc2c(c1)[C@]1(C(=O)N2)[C@H](c2ccc(OCCO)cc2)N2[C@H](c3ccccc3)[C@H](c3ccccc3)OC(=O)[C@H]2[C@@H]1C(=O)N1CCN(c2ncccn2)CC1)C(=O)OC`, the composite z-score in assay [1] amounted to 0.419; in assay [6] it was 0.862; in assay [7] it was 0.306; in [8], 0.272; in [9], 0.666; in [10], 1.2. For the same molecule, the z-score is -0.339 (inactive) in assay [2], -0.961 (inactive) in assay [3], -0.554 (inactive) in [4] and 1.27 (inactive) in assay [5].

Regarding `CC(C)OC(=O)CC(=O)CC(O)c1ccc([N+](=O)[O-])cc1` (stereo not given), the composite z-score in assay [1] is 0.0008; in assay [6] it was -0.402; in assay [7] it was -0.0044; in assay [8] it was 0.913; in assay [9] it was 0.113; in [10] it was -0.514. Besides, the z-score in assay [2] is -0.824 (inactive); in assay [3], 0.402 (inactive); in assay [4], 1.03 (inactive); in [5], 1.59 (inactive).

As to `C=CCNC(=O)[C@@H]1[C@H]2C(=O)O[C@H](c3ccccc3)[C@H](c3ccccc3)N2[C@H](c2ccc(OCCO)cc2)[C@@]12C(=O)N(C(=O)OCCOC)c1ccc(C#CCCO)cc12`, the composite z-score in assay [1] is 0.85; in assay [6], 0.712; in assay [7] it was -0.0521; in assay [8] it was 0.625; in assay [9], 0.582; in assay [10] it was 1.17. The z-score is -3.32 (inactive) in assay [2], -0.594 (inactive) in assay [3], -0.375 (inactive) in assay [4] and 0.0859 (inactive) in [5].

With `COc1ccc(NC(=O)O[C@H]2[C@@H]3OC(=O)[C@H](Cc4cccc(Br)c4)C/C=C/C[C@@H](Cc4cccc(Br)c4)C(=O)O[C@H]3[C@@H](OC)O[C@@H]2CO)cc1`, the composite z-score in assay [1] amounted to 0.232; in [6], 0.328; in [7], 0.318; in assay [8] it was 0.344; in assay [9], 1.34; in assay [10] it was 0.597. The z-score in assay [2] is -0.878 (inactive); in assay [3], 0.388 (inactive); in assay [4] it was 0.753 (inactive); in assay [5] it was -0.686 (inactive).

As for `CC(C)(C)OC(=O)CC[C@]1(C(=O)N2CCCCC2)COC(c2ccc(OCCCO)cc2)=N1`, the composite z-score in assay [1] was 0.784; in [6] it was 1.36; in assay [7], 0.127; in assay [8] it was 0.655; in [9], 0.967; in [10] it was -0.65. Besides, the z-score in [2] is -2.07 (inactive); in assay [3], -0.984 (inactive); in assay [4] it was -0.837 (inactive); in assay [5] it was 0.238 (inactive).

`COC(=O)[C@@]1(Cc2ccc(OC)cc2)[C@H]2c3cc(C(=O)N4CCCC4)n(Cc4cc(C)n(C)n4)c3C[C@H]2CN1C(=O)c1ccccc1`: the composite z-score in assay [1] is 0.973; in [6], 1.92; in assay [7], 0.605; in assay [8] it was 0.544; in [9], 0.24; in [10], -0.319. Moreover, the z-score is -0.434 (inactive) in assay [2], 0.463 (inactive) in [3], -0.375 (inactive) in assay [4] and 0.543 (inactive) in assay [5].

For the molecule `COCCOC(=O)N1C(=O)[C@@]2(c3cc(C#CC4=CCCCC4)ccc31)[C@H](C(=O)N1CCCCCCC1)[C@H]1C(=O)O[C@H](c3ccccc3)[C@H](c3ccccc3)N1[C@@H]2c1ccc(OCCO)cc1`, the composite z-score in assay [1] turned out to be 0.636; in assay [6], 1.29; in assay [7], 0.515; in assay [8], 1.04; in assay [9], 0.877; in assay [10] it was 1.25. Moreover, the z-score in [2] is -3.96 (inactive); in assay [3] it was -0.0896 (inactive); in [4] it was -0.199 (inactive); in assay [5], 0.463 (inactive).

Turning to `COCCOC(=O)N1C(=O)[C@@]2(c3cc(C#CC4(O)CCCCCC4)ccc31)[C@H](c1ccc(OCCO)cc1)N1[C@H](c3ccccc3)[C@H](c3ccccc3)OC(=O)[C@H]1[C@@H]2C(=O)Nc1nc2ccccc2s1`, the composite z-score is 0.544 in assay [1]; 0.945 in assay [6]; 0.134 in assay [7]; 0.494 in assay [8]; 0.734 in assay [9]; 1.84 in assay [10]. Further, the z-score in [2] is -1.39 (inactive); in [3], 0.3 (inactive); in assay [4], -0.337 (inactive); in assay [5], 0.138 (inactive).
